The nature of experiment [1]: NCI Yeast Anticancer Drug Screen. Data for the rad50 strain (AID 155).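 Note: 0% = growth of vehicle-only cultures of the same strain.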 The following applies: S. cerevisiae rad50 strain growth inhibition, stronger effect = higher value. The essentials: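 Compounds were tested on a yeast strain with an engineered DNA damage repair alteration; the reported value is growth inhibition normalised to vehicle treatment.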
Experiment [2] is described as follows: NCI Yeast Anticancer Drug Screen. Data for the mec2-1 strain (AID 157). The following applies: S. cerevisiae mec2-1 strain, stronger effect = higher value. The essentials:
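Mutant yeast (mec2-1) grown with compound; growth inhibition relative to vehicle control reported.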

Experiment [3] is described as follows: NCI Yeast Anticancer Drug Screen. Data for the sgs1 mgt1 strain (AID 161).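 Note: 0% = growth of cultures given vehicle only.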 To be noted: S. cerevisiae sgs1 mgt1 strain, stronger effect = higher value. In short, it runs like this:
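Compounds are added to genetically altered yeast, and growth is compared with cultures given vehicle alone to give percent inhibition.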

Experiment [4] is described as follows: NCI Yeast Anticancer Drug Screen. Data for the cln2 rad14 strain (AID 165).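 Note: 0% = growth equal to vehicle treated cultures.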 To be noted: S. cerevisiae cln2 rad14 strain, stronger effect = higher value. The essentials:
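Readout is yeast growth inhibition versus vehicle-treated controls, using a strain with cln2 and rad14 alterations exposed to compound.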

The nature of experiment [5]: NCI Yeast Anticancer Drug Screen. Data for the bub3 strain (AID 167). The following applies: S. cerevisiae bub3 mutant strain, stronger effect = higher value. The essentials: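 Growth of a checkpoint-deficient yeast mutant is measured after compound exposure. Values represent inhibition relative to vehicle.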
Experiment [6] is described as follows: NCI Yeast Anticancer Drug Screen. Data for the mlh1 rad18 strain (AID 175). The following applies: S. cerevisiae mlh1 rad18 strain growth inhibition, stronger effect = higher value. In short, it runs like this:
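Genetically defined yeast (DNA repair-deficient) exposed to compounds; growth inhibition determined relative to vehicle.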

Setting [7] is: at 5.0 µM (retest, dose inferred, filed as 0.5).
Setting [8] is: at 50.0 µM (retest, dose inferred, filed as 5.0).

“And” between values parts separate entries of the source, which are not always exact repeats. Equal values may be shown once. This is part of a sample that, as a whole, favours compounds with a hit. Of some 79,000 tested, about 15% had one in any assay. The source holds several records for some structures; these can differ, active in one and inactive in another. The source made the active and inactive calls. Cut-off read from the data, not from the text of the source: active = growth inhibition above about 70%; inactive = the rest.

Consider eight compounds from PubChem BioAssay (NCI).

On to `O=C1OC2=C(c3ccccc3)CCCC2C1=O` (centres undefined), for which the growth inhibition is -1% (inactive) in experiment [1] (setting [7]); 88% (active) in experiment [1] (setting [8]); 83% (active) and -7.3% (inactive) in experiment [1] (at 50.0 µM); 3% (inactive) in experiment [2] (setting [7]); 89% (active) in experiment [2] (setting [8]); 78.5% (active) and 4.7% (inactive) in experiment [2] (at 50.0 µM). Moreover, the growth inhibition in experiment [3] (setting [7]) is 1% (inactive); in experiment [3] (setting [8]), 69% (inactive); in experiment [3] (at 50.0 µM), 93.8% (active) and -3.3% (inactive); in experiment [4] (setting [7]), -3% (inactive); in experiment [4] (setting [8]), 94% (active); in experiment [4] (at 50.0 µM) it was 92.5% (active) and 0.1% (inactive). Besides, the growth inhibition was 0% (inactive) in experiment [5] (setting [7]); 93% (active) in experiment [5] (setting [8]); 85.4% (active) and -6.2% (inactive) in experiment [5] (at 50.0 µM); 0% (inactive) in experiment [6] (setting [7]); 93% (active) in experiment [6] (setting [8]); 91.7% (active) and 3.8% (inactive) in experiment [6] (at 50.0 µM).
Regarding `CC(=O)c1c2ccccc2cc2ccccc12`, the growth inhibition in experiment [1] (setting [7]) was 7% (inactive) and 61% (inactive); in experiment [1] (setting [8]), 74% (active) and 96% (active); in experiment [1] (at 50.0 µM), 68.4% (inactive) and 92.3% (active); in experiment [2] (setting [7]), 9% (inactive) and 44% (inactive); in experiment [2] (setting [8]), 88% (active) and 98% (active); in experiment [2] (at 50.0 µM), 79% (active) and 96.5% (active). In addition, the growth inhibition in experiment [3] (setting [7]) is 6% (inactive) and 45% (inactive); in experiment [3] (setting [8]), 77% (active) and 98% (active); in experiment [3] (at 50.0 µM), 53% (inactive) and 94.7% (active); in experiment [4] (setting [7]), 12% (inactive) and 49% (inactive); in experiment [4] (setting [8]), 89% (active) and 96% (active); in experiment [4] (at 50.0 µM), 72.4% (active) and 89.1% (active). In addition, the growth inhibition in experiment [5] (setting [7]) is 17% (inactive) and 56% (inactive); in experiment [5] (setting [8]), 95% (active) and 97% (active); in experiment [5] (at 50.0 µM) it was 79.5% (active) and 95.6% (active); in experiment [6] (setting [7]), 9% (inactive) and 46% (inactive); in experiment [6] (setting [8]) it was 94% (active) and 97% (active); in experiment [6] (at 50.0 µM), 75% (active) and 96.2% (active).
`COC(=O)[C@]1(C)CCC[C@]2(C)c3ccc(C(C)C)cc3CC[C@@H]12`: the growth inhibition is 0% (inactive) in experiment [1] (setting [7]); 40% (inactive) in experiment [1] (setting [8]); -12.8% (inactive) and 98.4% (active) in experiment [1] (at 50.0 µM); 6% (inactive) in experiment [2] (setting [7]); 97% (active) in experiment [2] (setting [8]); 3.05% (inactive) and 99.1% (active) in experiment [2] (at 50.0 µM). In addition, the growth inhibition in experiment [3] (setting [7]) was -8% (inactive); in experiment [3] (setting [8]), 74% (active); in experiment [3] (at 50.0 µM), 13.8% (inactive) and 99% (active); in experiment [4] (setting [7]), 0% (inactive); in experiment [4] (setting [8]), 41% (inactive); in experiment [4] (at 50.0 µM), -19.3% (inactive) and 99% (active). The growth inhibition is 1% (inactive) in experiment [5] (setting [7]); 43% (inactive) in experiment [5] (setting [8]); -31.1% (inactive) and 99.2% (active) in experiment [5] (at 50.0 µM); -1% (inactive) in experiment [6] (setting [7]); 66% (inactive) in experiment [6] (setting [8]); 10.1% (inactive) and 99% (active) in experiment [6] (at 50.0 µM).
With `CC(=O)OC(c1ccccc1)c1ccc(Cl)cc1` (centres undefined), the growth inhibition in experiment [1] (setting [7]) was 3% (inactive); in experiment [1] (setting [8]) it was 0% (inactive); in experiment [1] (at 50.0 µM) it was -11% (inactive); in experiment [2] (setting [7]), 7% (inactive); in experiment [2] (setting [8]) it was 6% (inactive); in experiment [2] (at 50.0 µM), 42.2% (inactive). Moreover, the growth inhibition is 4% (inactive) in experiment [3] (setting [7]); 8% (inactive) in experiment [3] (setting [8]); -0.4% (inactive) in experiment [3] (at 50.0 µM); 4% (inactive) in experiment [4] (setting [7]); -14% (inactive) in experiment [4] (setting [8]); -1.9% (inactive) in experiment [4] (at 50.0 µM). In addition, the growth inhibition in experiment [5] (setting [7]) was 6% (inactive); in experiment [5] (setting [8]) it was 8% (inactive); in experiment [5] (at 50.0 µM), -5.65% (inactive); in experiment [6] (setting [7]), 1% (inactive); in experiment [6] (setting [8]), -1% (inactive); in experiment [6] (at 50.0 µM), 2.9% (inactive).
For `Nc1c(C(=O)O)ccc(C(=O)O)c1C(=O)O`, the growth inhibition in experiment [1] (setting [7]) was -131% (inactive); in experiment [1] (setting [8]) it was -173% (inactive); in experiment [1] (at 50.0 µM) it was -5.95% (inactive) and 2.45% (inactive); in experiment [2] (setting [7]) it was -50% (inactive); in experiment [2] (setting [8]), -53% (inactive); in experiment [2] (at 50.0 µM) it was 14.1% (inactive) and -1% (inactive). Also, the growth inhibition in experiment [3] (setting [7]) is -54% (inactive); in experiment [3] (setting [8]), -67% (inactive); in experiment [3] (at 50.0 µM) it was 25% (inactive) and 3.8% (inactive); in experiment [4] (setting [7]), -56% (inactive); in experiment [4] (setting [8]) it was -60% (inactive); in experiment [4] (at 50.0 µM) it was 3.75% (inactive) and -23.4% (inactive). Further, the growth inhibition was -65% (inactive) in experiment [5] (setting [7]); -79% (inactive) in experiment [5] (setting [8]); -2.6% (inactive) and -5.8% (inactive) in experiment [5] (at 50.0 µM); -113% (inactive) in experiment [6] (setting [7]); -123% (inactive) in experiment [6] (setting [8]); 33.5% (inactive) and -12.9% (inactive) in experiment [6] (at 50.0 µM).
Regarding `CCOCc1ccccc1C(O)(c1ccc(OC)cc1)c1ccc(OC)cc1`, the growth inhibition in experiment [1] (setting [7]) is 5% (inactive) and 1% (inactive); in experiment [1] (setting [8]) it was 2% (inactive) and 1% (inactive); in experiment [1] (at 50.0 µM) it was 48.3% (inactive) and 78.8% (active); in experiment [2] (setting [7]), 2% (inactive) and 6% (inactive); in experiment [2] (setting [8]), 9% (inactive) and 11% (inactive); in experiment [2] (at 50.0 µM), 33.4% (inactive) and 72.5% (active). Also, the growth inhibition in experiment [3] (setting [7]) is 6% (inactive) and -2% (inactive); in experiment [3] (setting [8]), 10% (inactive) and 21% (inactive); in experiment [3] (at 50.0 µM), 60.5% (inactive) and 77.2% (active); in experiment [4] (setting [7]), 3% (inactive) and 5% (inactive); in experiment [4] (setting [8]), 3% (inactive) and 7% (inactive); in experiment [4] (at 50.0 µM), 67% (inactive) and 94.2% (active). Also, the growth inhibition in experiment [5] (setting [7]) is 3% (inactive) and 14% (inactive); in experiment [5] (setting [8]), 33% (inactive) and 61% (inactive); in experiment [5] (at 50.0 µM), 76.5% (active) and 95.8% (active); in experiment [6] (setting [7]), 3% (inactive) and 5% (inactive); in experiment [6] (setting [8]), -26% (inactive) and 41% (inactive); in experiment [6] (at 50.0 µM) it was 74% (active) and 82.8% (active).
On to `CC1(C)N(OC2CCCCO2)C(c2ccccc2)C(c2ccccc2)=[N+]1[O-]` (centres undefined), for which the growth inhibition is 18% (inactive) in experiment [1] (setting [7]); 24% (inactive) in experiment [1] (setting [8]); 34% (inactive) in experiment [1] (at 50.0 µM); 12% (inactive) in experiment [2] (setting [7]); 21% (inactive) in experiment [2] (setting [8]); 3.05% (inactive) in experiment [2] (at 50.0 µM). Besides, the growth inhibition in experiment [3] (setting [7]) is 18% (inactive); in experiment [3] (setting [8]), 18% (inactive); in experiment [3] (at 50.0 µM) it was -13.7% (inactive); in experiment [4] (setting [7]), 17% (inactive); in experiment [4] (setting [8]), 27% (inactive); in experiment [4] (at 50.0 µM), 7.4% (inactive). In addition, the growth inhibition in experiment [5] (setting [7]) was 19% (inactive); in experiment [5] (setting [8]), 25% (inactive); in experiment [5] (at 50.0 µM) it was -23% (inactive); in experiment [6] (setting [7]), 21% (inactive); in experiment [6] (setting [8]), 24% (inactive); in experiment [6] (at 50.0 µM) it was -6.55% (inactive).
Regarding `C=C1C(=O)OC2CC(C)C3C4OC4C(O)C3(C)C(O)C12` (centres undefined), the growth inhibition is 2% (inactive) in experiment [1] (setting [7]); 0% (inactive) in experiment [1] (setting [8]); 69.9% (inactive) in experiment [1] (at 50.0 µM); 2% (inactive) in experiment [2] (setting [7]); 4% (inactive) in experiment [2] (setting [8]); 39.1% (inactive) in experiment [2] (at 50.0 µM). The growth inhibition in experiment [3] (setting [7]) was 4% (inactive); in experiment [3] (setting [8]) it was 8% (inactive); in experiment [3] (at 50.0 µM), 65.7% (inactive); in experiment [4] (setting [7]), -3% (inactive); in experiment [4] (setting [8]), -6% (inactive); in experiment [4] (at 50.0 µM), 50.4% (inactive). Also, the growth inhibition is 2% (inactive) in experiment [5] (setting [7]); 6% (inactive) in experiment [5] (setting [8]); 71% (active) in experiment [5] (at 50.0 µM); 0% (inactive) in experiment [6] (setting [7]); -2% (inactive) in experiment [6] (setting [8]); 63.6% (inactive) in experiment [6] (at 50.0 µM).
